# Experimental data published in ChEMBL document CHEMBL5308504, “Tm Shift (DSF) assay results for EUbOPEN Chemogenomics Library” (2023).
# Molecular target: Bromodomain-containing protein 4 (Homo sapiens) (UniProt O60885)
# Details: Compound concentration 20.0 uM, Protein concentration 2.0 uM, Result type QC Liability
row,Compound,ΔTm
1,CC1CCN(C(=O)[C@@H](CCn2cccc2C#N)NS(=O)(=O)c2cccc3[nH]ccc23)CC1,-1.03 °C
2,CC(C)c1cnn2c(NCc3ccccc3)cc(NCCCCCCN)nc12,0.76 °C
3,CC1CCN(c2ccnc(NCc3cn(C)cn3)n2)CC1,-1.06 °C
4,c1ccc2c(c1)SCc1c-2[nH]c2ccccc12,-15.3 °C
5,CC(=O)O[C@H]1C(=O)[C@@]2(C)[C@H]([C@H](OC(=O)c3ccccc3)[C@]3(O)C[C@H](OC(=O)[C@H](O)[C@@H](NC(=O)c4ccccc4)c4ccccc4)C(C)=C1C3(C)C)[C@]1(OC(C)=O)CO[C@@H]1C[C@@H]2O,-0.05 °C
6,CNC(=O)COc1cc2cc(Nc3nc(N4CCC(C(=O)N(C)C)CC4)ncc3Cl)cc(OC)c2n(C)c1=O,-1.01 °C
7,CC[C@@H](C(=O)OC)n1c(=O)c2ccccc2n(Cc2cn(C)c3cccc(C)c23)c1=O,1.22 °C
8,CN(C)C(=O)c1cc2cnc(Nc3ccc(N4CCN(CCCCNC(=O)COc5cccc6c5C(=O)N(C5CCC(=O)NC5=O)C6=O)CC4)cn3)nc2n1C1CCCC1 (centres undefined),-0.39 °C
9,CO[C@H]1C[C@@H]2CC[C@@H](C)[C@@](O)(O2)C(=O)C(=O)N2CCCC[C@H]2C(=O)O[C@H]([C@H](C)C[C@@H]2CC[C@@H](O)[C@H](OC)C2)CC(=O)[C@H](C)/C=C(\C)[C@@H](O)[C@@H](OC)C(=O)[C@H](C)C[C@H](C)/C=C/C=C/C=C/1C,-2.02 °C
10,CCCCCNC(=O)N1CCC(CN(Cc2ccc(Cl)cc2)Cc2ccc([N+](=O)[O-])s2)C1 (centres undefined),-2.51 °C
11,COC1(C#Cc2ccc(Cl)c(-c3ncc4c(n3)-c3sc(NC(C)=O)nc3CC4)c2)CCN(C)CC1,-2.24 °C
12,Cc1cc(C)nc(Nc2ncc(C(=O)NCCc3c(C)[nH]c4ccccc34)cn2)c1,-0.8 °C
13,O=C(O)CCn1c2c(c3ccccc31)C[C@H](NS(=O)(=O)c1ccc(F)cc1)CC2,-1.19 °C
14,COc1cc(C(=O)NC2CCN(C)CC2)ccc1Nc1ncc(C(F)(F)F)c(NCc2ccc(C)cc2N(C)S(C)(=O)=O)n1,-2.71 °C
15,O[C@]1(C(F)(F)F)CCCC[C@H]1Nc1ccc(F)cc1,-1.92 °C
16,Cc1sc(C(=O)c2cncnc2N[C@@H]2C[C@H](COS(N)(=O)=O)[C@@H](O)C2)cc1[C@@H]1NCCc2ccc(Cl)cc21,-4.45 °C
17,COc1ncc(-c2cc(-c3ncc(CN4C[C@@H](C)O[C@@H](C)C4)o3)c3cn[nH]c3c2)cc1NS(C)(=O)=O,0.37 °C
18,C1=Cc2ccccc2C(=C2CCN(CCCCc3nnn[nH]3)CC2)c2ccccc21,-12.7 °C
19,FC(F)c1cncc(-c2ccc3ncc4nnc(C5=CCCOCC5)n4c3c2)c1,-0.98 °C
20,Cc1n[nH]c2ncc(C(=O)N3CCC[C@H]3c3ccc(Cl)cc3)cc12,0 °C

row,Compound,ΔTm
1,CC/C(=C(\c1ccccc1)c1ccc(OCCN(C)C)cc1)c1ccccc1,-4.1 °C
2,C[C@H](CCOc1cccc(CC(=O)O)c1)N(Cc1cccc(C(F)(F)F)c1Cl)CC(c1ccccc1)c1ccccc1,-6.66 °C
3,CNc1nc(-c2ccc3c(N)n[nH]c3c2)cc(N2C[C@@H](C(=O)NC3CCCCC3)CC[C@H]2C)n1,0.26 °C
4,CCCCC(C)(O)C/C=C/[C@H]1[C@H](O)CC(=O)[C@@H]1CCCCCCC(=O)O (some centres undefined),-1.42 °C
5,C[C@@H]1COCCN1c1cc(=O)n2c(n1)N(Cc1cncc(Cl)c1)[C@H](C(F)(F)F)CC2,-0.07 °C
6,N#Cc1ccc(C#CC[C@@H](C#N)NC(=O)[C@@H]2CCCCN2)cc1F,-1.93 °C
7,Cc1cccc(CC(=O)N2CCc3c2ccc(-c2cn(C)c4ncnc(N)c24)c3F)n1,-0.38 °C
8,Cc1c(N2CCNCC2)nc2ccc(Br)cc2c1C(=O)NC[C@H](CCC(=O)O)c1ccccc1Cl,-1.62 °C
9,CN[C@@H](C)C(=O)N[C@H](C(=O)N1CCC[C@H]1C(=O)Nc1sc(-c2ncco2)nc1-c1ccccc1)C1CCCCC1,-2.68 °C
10,Cn1c(C2(NC(=O)c3ccc(NCC4CCCCC4)nc3)CCC2)nc2ccc(/C=C/C(=O)O)cc21,0.73 °C
11,CC(C)N(C(=O)C1CCOCC1)c1cc(F)c(Oc2ncc(Cn3nccn3)cc2C(F)(F)F)cc1C(=O)O,-3.14 °C
12,CN[C@@H](C)C(=O)N[C@H](C(=O)N1CCC[C@H]1C(=O)N[C@@H]1CCCc2ccccc21)C1CCCCC1,-2.83 °C
13,COCCN1CCN(CCn2ccc(Nc3ncc4c(n3)-c3c(nn(C)c3-c3ccccc3)C[C@H]4C)n2)CC1,-1.68 °C
14,Cc1[nH]nc(C(F)(F)F)c1Cc1sc2c(c1C(=O)N1C[C@](C)(O)CO1)c(=O)n(C)c(=O)n2C(C)C,-1.28 °C
15,O=C(NC1CCNCC1)c1n[nH]cc1NC(=O)c1c(Cl)cccc1Cl,-0.14 °C
16,O=C(O)c1ccc(OCCCc2ccc(OCCCCOC3CCCCC3)cc2)c(C(=O)NC2CCCC(C(=O)O)C2)c1 (centres undefined),0.35 °C
17,CCN1C(=O)N(c2c(F)c(OC)cc(OC)c2F)Cc2cnc3[nH]c(CN4CCOCC4)cc3c21,-1.4 °C
18,COc1cc(Cl)c(C(=O)N[C@@H](CN[C@H]2CC[C@@H](N)CC2)Cc2ccc(C#N)cc2)cc1-c1ccc(CN[C@H](C)c2ccc(C)cc2)o1,-1.12 °C
19,CNCc1ccc(-c2cc(-c3nc(-c4ccc(S(=O)(=O)C(C)C)cc4)cnc3N)on2)cc1,-2.54 °C
